According to PubChem BioAssay (NCATS):
Values without a mark were called inactive. Calls follow the shape of the dose curve; as a rule, active = well fitted curve in the direction sought with a large enough effect; inconclusive = small, poorly fitted or top-dose-only effect, or effect the other way, or another doubt; inactive = no such curve, though single readings can be large or run the other way.

Experiment: qHTS for Inhibitors of Cell Surface uPA Generation: Validation Assay (AID 493164);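 also: RAW 264.7 macrophage cells exposed to compound for 18 h; 0% is about no effect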
Settings: mouse cells, plasminogen activation; series mostly up to 38.3 µM; activity change: at the top concentration
Source text: NIH Chemical Genomics Center [NCGC]
NIH Molecular Libraries Probe Centers Network [MLPCN]
Assay Submitter (PI): Thomas Bugge
The overall objective of this project is to perform a quantitative high throughput screen (qHTS) to identify novel compounds that inhibit the generation of cell surface urokinase activity. The urokinase plasminogen activator (uPA) is one of the two primary endogenous systems that mediate plasminogen activation into plasmin. Members of this system, including uPA and its receptor (uPAR), are overexpressed in several malignant tumors. This system plays a major role in adhesion, migration, invasion and metastasis of cancer cells. Small molecule inhibitors of the uPA system will serve as probes to understand the molecular mechanisms of the uPA cascade and better understanding the microenvironmental circumstances that facilitate the activation of plasminogen by uPA, and finally may provide novel candidate agents for anticancer drug therapy.
[…] […] Upon inhibition of the uPA activation cascade, the subsequent cell surface uPA activity-dependent translocation of LF into the cytoplasm is inhibited. ATP-Lite is used to measure intracellular ATP concentrations, which remain increased if LF entry into the cytoplasm is inhibited. This validation assay was performed using a small set of validation compounds.
uPA assay protocol summary:
RAW 264.7 cells were maintained in DMEM medium (Invitrogen, Carlsbad, CA) at 37C under a humidified atmosphere containing 5% CO2 and 95% air. The medium contained 10% FBS, 1 mM sodium pyruvate and 50 U/ml penicillin/streptamycin (Invitrogen, Carlsbad, CA). All compounds were screened as 7-point titration from 2.45 nM to 38.3 uM final concentration. The assay was performed in 1536-well format plate as follows:
1.Dispensing RAW 264.7 cells into 1536-well, white walled tissue culture plates at a density of 4000 cells/well (4 uL).
2.Incubation at 37 C in a 5% CO2 incubator overnight.
3.Serially diluting compounds (1:5 serial dilution; 0.0024 uM to […] final concentration) in 23 nl DMSO.
5.Incubating the compound and reagent-treated plates for 18 hours at 37 C in a 5% CO2 incubator.
6.Adding ATP-Lite (3 ul).
7.Reading plates by ViewLux with an exposure length of 5 seconds.

Question: For NNc1nncc2ccccc12, which “activity change” value is on record?
Answer: The value was -0.527%.

Question: Which “activity change” value does the source give for CCN(CC)C(=S)SSC(=S)N(CC)CC here?
Answer: Its value is 1.02%.

Question: For O=C1c2c(O)cc(O)cc2OC(c2ccc(O)c(O)c2)C1O (configuration not stated), which “activity change” value is on record?
Answer: Its value is 0.198%.

Question: With C[C@H](Cc1ccc(O)c(O)c1)[C@@H](C)Cc1ccc(O)c(O)c1 as the compound, how does the “activity change” value read?
Answer: Its value is 1.02%.

Question: Which “activity change” value does the source give for Cc1c(OCC(F)(F)F)ccnc1CS(=O)c1nc2ccccc2[nH]1 (configuration not stated) here?
Answer: The value was 1.13%.

Question: For O=C1NC(=O)C(c2ccccc2[N+](=O)[O-])=C1Nc1ccc(O)c(Cl)c1, which “activity change” value is on record?
Answer: Its value is -0.585%.

Question: With NCCCCNCCCN as the compound, how does the “activity change” value read?
Answer: The value was 0.975%.

Question: Which “activity change” value does the source give for Cc1cccc(C#Cc2ccccc2)n1 here?
Answer: Its value is 1.04%.

Question: With COc1cc2c(cc1OC)C1CC(=O)C(CC(C)C)CN1CC2 (configuration not stated) as the compound, how does the “activity change” value read?
Answer: Its value is -0.364%.

Question: With O=Nc1c(-c2c(O)[nH]c3cc(Br)ccc23)[nH]c2ccccc12 as the compound, how does the “activity change” value read?
Answer: The value was 2.92%.

Question: Which “activity change” value does the source give for C[C@@H](N)C1CCC(C(=O)Nc2ccncc2)CC1 (some centres not stated) here?
Answer: The value was 0.28%.

Question: With Oc1ccc(-c2nc(-c3ccc(F)cc3)c(-c3ccncc3)[nH]2)cc1 as the compound, how does the “activity change” value read?
Answer: The value was -0.384%.

Question: For O=c1c(O)c(-c2cc(O)c(O)c(O)c2)oc2cc(O)cc(O)c12, which “activity change” value is on record?
Answer: Its value is 1.2%.

Question: With Nc1nc(OCc2ccccc2)c2[nH]cnc2n1 as the compound, how does the “activity change” value read?
Answer: Its value is -0.734%.

Question: For Cc1cc(O)c2c(c1)C(=O)c1cc(O)cc(O)c1C2=O, which “activity change” value is on record?
Answer: Its value is 1.18%.

Question: For Nc1ccn([C@@H]2O[C@H](CO)[C@@H](O)C2O)c(=O)n1 (some centres not stated), which “activity change” value is on record?
Answer: Its value is 1.45%.

Question: With CC(=O)N1CCN(c2ccc(OC[C@H]3CO[C@](Cn4ccnc4)(c4ccc(Cl)cc4Cl)O3)cc2)CC1 as the compound, how does the “activity change” value read?
Answer: Its value is 1.57%.

Question: For O=C(O)c1cccnc1Nc1cccc(C(F)(F)F)c1, which “activity change” value is on record?
Answer: Its value is 1.29%.

Question: With CC1(C)C(=O)N(CCN2CCC(C(=O)c3ccc(F)cc3)CC2)c2ccccc21 as the compound, how does the “activity change” value read?
Answer: Its value is 0.651%.

Question: Which “activity change” value does the source give for CN(C)CCCC1(c2ccc(F)cc2)OCc2cc(C#N)ccc21 (configuration not stated) here?
Answer: The value was -0.996%.

Question: Which “activity change” value does the source give for O=c1c(O)c(-c2ccc(O)cc2O)oc2cc(O)cc(O)c12 here?
Answer: Its value is 0.298%.

Question: For CNC[C@H](O)c1ccc(O)c(O)c1, which “activity change” value is on record?
Answer: The value was 1.12%.

Question: For CCOC(=O)C(C)Oc1cccc2c(=O)n(CC(=O)Nc3ccc4c(c3)OCCO4)ccc12 (configuration not stated), which “activity change” value is on record?
Answer: Its value is -0.863%.

Question: Which “activity change” value does the source give for COc1ccc2cc([C@H](C)C(=O)O)ccc2c1 here?
Answer: The value was 0.706%.

Question: Which “activity change” value does the source give for COc1cc2nc(N3CCN(C(=O)C4CCCO4)CC3)nc(N)c2cc1OC (configuration not stated) here?
Answer: Its value is -0.782%.

Question: With COc1ccccc1N1CCN(CCN(C(=O)C2CCCCC2)c2ccccn2)CC1 as the compound, how does the “activity change” value read?
Answer: The value was 1.94%.

Question: Which “activity change” value does the source give for O=c1ccc2ccc(O)c(O)c2o1 here?
Answer: The value was 1.65%.

Question: Which “activity change” value does the source give for Oc1ccc2ccccc2c1SSc1c(O)ccc2ccccc12 here?
Answer: Its value is 2.31%.

Question: With Nc1nc(N)c(N=O)c(OCC2CCCCC2)n1 as the compound, how does the “activity change” value read?
Answer: Its value is 2.28%.

Question: For O=C(c1ccccc1)c1ccc2n1CCC2C(=O)O (configuration not stated), which “activity change” value is on record?
Answer: The value was 0.0399%.

Question: Which “activity change” value does the source give for OC(CN1CCN(c2cccc(Cl)c2)CC1)C(c1ccccc1)c1ccccc1 (configuration not stated) here?
Answer: Its value is 0.013%.

Question: For CC(=O)O[C@H]1C(=O)[C@@]2(C)C([C@H](OC(=O)c3ccccc3)[C@]3(O)C[C@H](OC(=O)[C@H](O)[C@@H](NC(=O)c4ccccc4)c4ccccc4)C(C)=C1C3(C)C)[C@]1(OC(C)=O)CO[C@@H]1C[C@@H]2O (some centres not stated), which “activity change” value is on record?
Answer: The value was 3.52%.

Question: Which “activity change” value does the source give for CC1(C)NC(=O)N(c2ccc([N+](=O)[O-])c(C(F)(F)F)c2)C1=O here?
Answer: The value was 1.41%.

Question: Which “activity change” value does the source give for O=C(CCc1ccc(O)cc1)c1c(O)cc(O)cc1O here?
Answer: The value was -0.0175%.

Question: With NC(=NCc1ccccc1)NC(=O)c1nc(Cl)c(N)nc1N as the compound, how does the “activity change” value read?
Answer: The value was -0.407%.

Question: Which “activity change” value does the source give for O=c1cc(N2CCOCC2)oc2c(-c3ccccc3)cccc12 here?
Answer: The value was 1.6%.

Question: Which “activity change” value does the source give for CC(C)c1ccc2c(c1)c(SC(C)(C)C)c(CC(C)(C)C(=O)O)n2Cc1ccc(Cl)cc1 here?
Answer: The value was 2.48%.
